According to PubChem BioAssay:
Active and inactive are the calls of the source. Unless noted, how the calls were made is not given here.

Assays:
[1] = anti-His antibody binders, primary screen, artefact control for SMM control protein annotation, biochemical, small-molecule microarray, 635 nm fluorescence (AID 1128); conditions: anti-His Alexa647 antibody binding, higher = more signal;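 further: score merges feature fluorescence with signal-to-noise for each printed compound spot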
[2] = test system: Human papillomavirus type 1a E7 protein (residues 1-88); assay: HPV1a E7 small-molecule binders, primary screen, biochemical, small-molecule microarray, residues 1-88, 635 nm (AID 1129); conditions: small-molecule microarray binding, fluorescence 635 nm; higher = more signal
[3] = target: Focal adhesion kinase 1 (Homo sapiens) (UniProt Q05397); assay: small-molecule microarray binders of FAK, primary screen, biochemical, 635/667 nm fluorescence, BSA, DTT (AID 1130); conditions: PTK2 binding, 635 nm fluorescence, higher = more signal;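 further: composite of spot emission at 667 nm and signal to noise over triplicate slides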
Chain of Focal adhesion kinase 1 (Homo sapiens) (Q05397 whole entry, looked up): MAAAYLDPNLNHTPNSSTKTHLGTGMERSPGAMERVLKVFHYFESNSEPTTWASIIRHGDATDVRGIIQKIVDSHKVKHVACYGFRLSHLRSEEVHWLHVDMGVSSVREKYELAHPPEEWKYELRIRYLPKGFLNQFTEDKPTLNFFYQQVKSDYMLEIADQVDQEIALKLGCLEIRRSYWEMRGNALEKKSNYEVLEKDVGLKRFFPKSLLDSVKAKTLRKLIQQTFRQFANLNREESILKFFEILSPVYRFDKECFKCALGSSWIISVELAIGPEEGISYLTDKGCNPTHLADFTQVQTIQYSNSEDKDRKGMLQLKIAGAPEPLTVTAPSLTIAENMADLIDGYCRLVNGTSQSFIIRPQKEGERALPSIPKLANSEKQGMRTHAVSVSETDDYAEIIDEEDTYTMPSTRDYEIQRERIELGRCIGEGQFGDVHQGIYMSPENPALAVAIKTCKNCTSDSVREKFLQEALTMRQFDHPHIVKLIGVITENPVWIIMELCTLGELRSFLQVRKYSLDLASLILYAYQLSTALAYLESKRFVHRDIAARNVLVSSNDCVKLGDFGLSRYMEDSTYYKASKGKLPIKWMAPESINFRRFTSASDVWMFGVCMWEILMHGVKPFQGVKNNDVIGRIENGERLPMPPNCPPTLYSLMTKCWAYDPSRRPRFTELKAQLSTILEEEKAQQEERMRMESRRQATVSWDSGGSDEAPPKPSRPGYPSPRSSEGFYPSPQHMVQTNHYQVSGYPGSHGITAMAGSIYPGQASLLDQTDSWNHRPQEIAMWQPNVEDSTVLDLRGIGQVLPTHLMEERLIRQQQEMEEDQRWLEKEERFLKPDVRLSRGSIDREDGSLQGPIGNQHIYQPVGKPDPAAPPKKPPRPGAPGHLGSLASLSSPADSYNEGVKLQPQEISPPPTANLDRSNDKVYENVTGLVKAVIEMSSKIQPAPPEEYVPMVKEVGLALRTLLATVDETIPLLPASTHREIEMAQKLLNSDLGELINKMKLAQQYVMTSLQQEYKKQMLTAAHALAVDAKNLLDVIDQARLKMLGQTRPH

[4] = test system: Fibrinogen (Alexa647-labelled); assay: fibrinogen binders on compound microarrays, profiling panel, artefact control for SMM control-protein annotation, biochemical, small-molecule microarray, 635/667 nm fluorescence (AID 1131); conditions: fibrinogen-A647 binding fluorescence, higher = more signal;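 further: z-score merges 667 nm fluorescence with per-spot signal-to-noise over triplicate slides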
[5] = target: Follistatin (Homo sapiens) (UniProt P19883); assay: follistatin binders on small-molecule microarrays, primary screen, biochemical, small-molecule microarray, 635/667 nm fluorescence (AID 1132); conditions: FST binding, 635 nm fluorescence, higher = more signal
Chain of Follistatin (Homo sapiens) (P19883 whole entry, looked up): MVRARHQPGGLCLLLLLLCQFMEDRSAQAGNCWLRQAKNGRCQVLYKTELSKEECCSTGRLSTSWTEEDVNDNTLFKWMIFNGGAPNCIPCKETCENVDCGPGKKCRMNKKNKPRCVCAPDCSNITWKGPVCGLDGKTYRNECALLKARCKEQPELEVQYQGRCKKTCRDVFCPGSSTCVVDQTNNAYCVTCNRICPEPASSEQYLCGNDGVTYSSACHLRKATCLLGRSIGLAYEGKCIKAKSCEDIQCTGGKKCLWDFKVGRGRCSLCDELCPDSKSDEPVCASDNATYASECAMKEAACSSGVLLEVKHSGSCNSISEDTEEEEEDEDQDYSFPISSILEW

[6] = target: Fibroblast growth factor 2 (Homo sapiens) (UniProt P09038); assay: FGF2 binders on small-molecule microarrays, primary screen, biochemical, small-molecule microarray, 635/667 nm fluorescence (AID 1133); conditions: small-molecule microarray binding, FGF2, fluorescence 635/667; higher = more signal
Chain of Fibroblast growth factor 2 (Homo sapiens) (P09038 whole entry, looked up): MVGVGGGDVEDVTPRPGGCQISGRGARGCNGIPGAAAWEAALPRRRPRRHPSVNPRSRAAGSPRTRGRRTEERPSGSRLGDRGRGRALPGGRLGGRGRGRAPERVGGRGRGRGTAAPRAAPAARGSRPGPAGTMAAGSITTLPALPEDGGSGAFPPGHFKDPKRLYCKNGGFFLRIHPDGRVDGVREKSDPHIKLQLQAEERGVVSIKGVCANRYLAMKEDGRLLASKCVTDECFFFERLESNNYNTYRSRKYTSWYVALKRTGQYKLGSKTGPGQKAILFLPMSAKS

[7] = mitochondrial membrane potential change in A549 cells, profiling panel, cell-based, JC-1 fluorescence, basal, 24 h, 100 nL (AID 1138); conditions: higher = more signal;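 further: A549 lung adenocarcinoma cells under basal conditions with no added stimulus; test concentration not given here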
Lefty1 = Lefty1 binders on small-molecule microarrays, primary screen, biochemical, small-molecule microarray, 635/667 nm fluorescence (AID 1139); conditions: small-molecule microarray binding, fluorescence 635/667; higher = more signal
[8] = test system: wheat germ agglutinin (Triticum aestivum), Alexa647-labelled; assay: wheat germ agglutinin binders on compound microarrays, profiling panel, artefact control for SMM control-protein annotation, biochemical, small-molecule microarray, 635/667 nm fluorescence (AID 1140); conditions: WGA-A647 binding, 635 nm fluorescence, higher = more signal;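 further: score merges 667 nm feature emission with signal to noise over triplicate slides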
[9] = target: Luciferin 4-monooxygenase (Photinus pyralis) (UniProt P08659); assay: firefly luciferase enzyme inhibitors, primary screen, biochemical, luminescence, purified enzyme, 2006 set (AID 1141); conditions: SteadyGlo luminescence, 30 min, higher = more signal, called active from +8 up or from −8 down;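 further: cell-free assay with purified firefly luciferase at 100 ng per well in PBS; test concentration not given here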
Chain of Luciferin 4-monooxygenase (Photinus pyralis) (P08659 whole entry, looked up): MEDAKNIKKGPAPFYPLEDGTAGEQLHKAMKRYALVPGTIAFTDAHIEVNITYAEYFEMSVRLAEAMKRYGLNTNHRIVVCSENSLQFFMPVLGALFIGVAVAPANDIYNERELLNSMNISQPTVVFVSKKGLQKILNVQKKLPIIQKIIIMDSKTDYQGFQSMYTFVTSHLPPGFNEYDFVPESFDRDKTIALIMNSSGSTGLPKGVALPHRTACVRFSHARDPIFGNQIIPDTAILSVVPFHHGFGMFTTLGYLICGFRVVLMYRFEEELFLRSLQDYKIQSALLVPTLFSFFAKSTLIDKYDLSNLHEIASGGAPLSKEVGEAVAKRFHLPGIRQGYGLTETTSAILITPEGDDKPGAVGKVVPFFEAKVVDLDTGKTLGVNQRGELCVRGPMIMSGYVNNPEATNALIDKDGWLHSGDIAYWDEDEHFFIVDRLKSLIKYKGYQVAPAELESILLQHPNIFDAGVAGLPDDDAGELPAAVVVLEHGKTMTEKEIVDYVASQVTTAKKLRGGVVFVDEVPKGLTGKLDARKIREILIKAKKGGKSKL

[10] = test system: Wnt5a (protein binding on small-molecule microarray); assay: Wnt5a binders on small-molecule microarray, primary screen, biophysical, 635/667 nm fluorescence (AID 1142); conditions: 635 nm fluorescence, higher = more signal;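 further: fluorescence read at 667 nm with signal to noise per printed feature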
[11] = cell viability in Huh7 cells, primary screen, cytotoxicity control for HCV replication inhibitor project, CellTiter-Glo luminescence, basal, 48 h (AID 1143); conditions: Huh7 HCV replicon, higher = more signal, called active from +8 up or from −8 down;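 further: Huh7 hepatoma cells carrying a hepatitis C replication reporter with no stimulus; test concentration not given here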
[12] = P. aeruginosa biofilm formation inhibitors, primary screen, PAO1 strain, BacTiter-Glo luminescence, LB-PBS (AID 1144); conditions: 12 h, higher = more signal
[13] = CREB reporter modulators without forskolin, primary screen, cell-based, PC12, CRE-LacZ reporter, unstimulated (AID 1145); conditions: no forskolin, luminescence, 4.5 h, higher = more signal, called active from +8 up or from −8 down
[14] = CREB reporter modulators under forskolin, primary screen, cell-based, PC12, CRE-LacZ reporter, forskolin-stimulated (AID 1146); conditions: luminescence, 4.5 h, higher = more signal, called active from +8 up or from −8 down;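 further: PC12 cells with 6xCRE LacZ reporter stimulated by forskolin 10 µM; beta-galactosidase reporter signal reflecting CREB driven transcription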
[15] = target: Streptavidin (Streptomyces avidinii) (UniProt P22629); assay: streptavidin binders on small-molecule microarray, primary screen, artefact control for SMM compound annotation, biophysical, 635/667 nm fluorescence (AID 1147); conditions: streptavidin binding, higher = more signal;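 further: signal reflects streptavidin binding to arrayed compounds as a control protein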
Chain of Streptavidin (Streptomyces avidinii) (P22629 whole entry, looked up): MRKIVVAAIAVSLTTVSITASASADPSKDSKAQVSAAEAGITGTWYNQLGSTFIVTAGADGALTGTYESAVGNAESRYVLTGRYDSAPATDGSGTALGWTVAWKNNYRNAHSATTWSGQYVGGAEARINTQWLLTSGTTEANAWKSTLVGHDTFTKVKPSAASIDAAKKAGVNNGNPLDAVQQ

[16] = small-molecule binders of probe aInhba, primary screen, biochemical, small-molecule microarray, 635/667 nm fluorescence (AID 1148); conditions: higher = more signal;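 further: score merges 667nm spot fluorescence with signal-to-noise for antibody binding to printed compounds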
Torsin-1A (Homo sapiens) [17] = target: Torsin-1A (Homo sapiens) (UniProt O14656); assay: torsin A binders from cell lysate, primary screen, small-molecule microarray, wild-type, 635/667 nm (AID 1149); conditions: COS7 hTOR1A-WT lysate, 635 nm fluorescence, higher = more signal
Chain of Torsin-1A (Homo sapiens) (O14656 whole entry, looked up): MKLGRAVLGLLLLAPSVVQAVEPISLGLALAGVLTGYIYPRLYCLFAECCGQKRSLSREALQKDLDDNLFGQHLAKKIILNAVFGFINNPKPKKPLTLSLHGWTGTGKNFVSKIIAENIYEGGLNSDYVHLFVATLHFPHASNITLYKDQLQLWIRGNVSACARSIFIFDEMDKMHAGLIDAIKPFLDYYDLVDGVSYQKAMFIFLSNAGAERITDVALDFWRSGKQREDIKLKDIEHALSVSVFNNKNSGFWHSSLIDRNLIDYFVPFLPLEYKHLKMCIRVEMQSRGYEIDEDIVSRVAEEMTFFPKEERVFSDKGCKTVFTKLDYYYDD

Torsin-1A (Homo sapiens) [18] = target: Torsin-1A (Homo sapiens) (UniProt O14656); assay: small-molecule binders of mutant TOR1A in lysate, primary screen, cell lysate, small-molecule microarray, COS7 lysate, 635/667 nm fluorescence (AID 1150); conditions: COS7 hTOR1A mutant lysate, 635 nm fluorescence, higher = more signal;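 further: score pools 667 nm emission and signal to noise measuring lysate protein binding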
[19] = test system: Sonic hedgehog protein (Shh); assay: small-molecule binders of Shh protein, primary screen, biochemical, small-molecule microarray, 635/667 nm fluorescence (AID 1151); conditions: small-molecule microarray binding, 635 nm fluorescence; higher = more signal;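 further: Shh protein binding to compounds spotted on small-molecule microarray slides; score combines spot fluorescence intensity with signal-to-noise across triplicate slides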

SMILES | composite z-score [1] | composite z-score [2] | composite z-score [3] | composite z-score [4] | composite z-score [5] | composite z-score [6] | z-score [7] | composite z-score (Lefty1) | composite z-score [8] | z-score [9] | composite z-score [10] | z-score [11] | z-score [12] | z-score [13] | z-score [14] | composite z-score [15] | composite z-score [16] | composite z-score (Torsin-1A (Homo sapiens) [17]) | composite z-score (Torsin-1A (Homo sapiens) [18]) | composite z-score [19]
CCCCCCCCCCC(O)C1C=CC2C(=O)N(C)C(=O)C2N1Nc1ccc([N+](=O)[O-])cc1[N+](=O)[O-] (stereo not given) | 1.38 | 1.21 | 0.851 | 0.949 | 0.0686 | -0.597 | 1.68 | -0.524 | 1 | 0.581 (inactive) | 0.218 | -0.646 (inactive) | 0.322 (inactive) | 0.44 (inactive) | 0.932 (inactive) | 1.12 | 0.211 | -0.257 | 0.565 | -0.412
OCC1CC(c2ccccc2)=NO1 (stereo not given) | 0.702 | -0.0937 | -0.219 | -0.327 | 0.5 | 0.774 | 0.875 | -0.0193 | -0.239 | -1.4 (inactive) | 0.111 | 0.414 (inactive) | -0.0165 (inactive) | 0.312 (inactive) | -0.295 (inactive) | 2.47 | -0.0405 | 0.99 | 0.322 | 0.0003
CCOC(=O)C[C@H]1[C@H](OC(=O)c2cc3ccccc3oc2=O)[C@@H](NC(=O)c2ccc(-c3ccccc3)cc2)c2cc(OCCCO)ccc2N1C(=O)c1ccccc1 | 0.942 | 1.2 | 0.309 | 0.711 | 1.34 | 0.92 | -1.24 | 1.16 | 0.997 | 0.207 (inactive) | 0.624 | -2.84 (inactive) | 1.02 (inactive) | 5.66 (inactive) | -0.818 (inactive) | 0.509 | 0.027 | 1.4 | -0.0812 | 1.87
COc1ccc(-c2nc(-c3ccccc3)c3c(c2C)CO[Si]3(C(C)C)C(C)C)cn1 | -0.479 | 0.081 | 0.268 | -0.579 | 0.16 | 0.639 | -0.0772 | 0.402 | 0.0463 | 0.431 (inactive) | 0.0934 | -0.483 (inactive) | 0.338 (inactive) | -0.607 (inactive) | 0.315 (inactive) | 0.188 | -0.0494 | 0.14 | -0.129 | 0.848
[N-]=[N+]=NCc1ccccc1C[C@@]1(C(=O)N2CCCCC2)N=C(c2ccc(OCCCO)cc2)O[C@@H]1c1ccccc1 | 0.686 | 1.12 | 0.214 | 0.519 | 0.24 | 0.201 | 0.144 | -0.693 | 0.636 | -0.362 (inactive) | 0.462 | -4.99 (inactive) | 0.914 (inactive) | -0.552 (inactive) | 0.886 (inactive) | 0.325 | 0.159 | -0.0373 | 0.601 | -0.762
C[C@@H]1NC(=O)[C@@]23C(=O)N[C@@H](Cc4ccccc4)C2[C@H](C)[C@@]2(C)O[C@H]2C3/C=C/C/C=C\CNC(=O)[C@@H]2CCCN2C1=O (stereo not given in full) | 0.104 | -0.715 | -0.178 | -1.12 | 0.148 | -0.197 | 0.0238 | 0.0216 | -0.628 | 0.0545 (inactive) | -0.0872 | -0.0642 (inactive) | -0.426 (inactive) | -0.687 (inactive) | -0.226 (inactive) | -0.591 | -0.159 | 0.271 | -0.127 | 0.44
CN(C)C(=O)[C@@]1(Cc2ccccc2CN=[N+]=[N-])N=C(c2ccc(OCCCO)cc2)O[C@H]1c1ccccc1CN=[N+]=[N-] | 2.33 | 1.21 | 0.419 | 0.856 | 0.652 | -0.025 | 1.43 | -0.483 | 1.12 | 0.184 (inactive) | 0.507 | -3.14 (inactive) | 0.427 (inactive) | 2.69 (inactive) | 0.517 (inactive) | 1.1 | 0.575 | 0.0276 | 0.767 | -0.304
COc1ccc(CCNC(=O)[C@@H]2c3ccccc3C(=O)N(Cc3cc(C(F)(F)F)cc(C(F)(F)F)c3)[C@H]2c2ccc(CO)cc2)cc1 | 2.15 | 0.102 | -0.152 | 0.629 | 0.255 | -0.258 | 1.95 | -0.297 | 0.985 | -1.16 (inactive) | 0.822 | -1.41 (inactive) | 0.703 (inactive) | 0.441 (inactive) | 0.632 (inactive) | 0.915 | -0.016 | -0.498 | -0.181 | 0.355
NC(=O)N1C(=O)C2C(C1=O)C1C=C(CCCO)C2C(c2cccs2)N1Cc1cccc(OC(F)(F)F)c1 (stereo not given) | 2.83 | 0.416 | 0.192 | 0.692 | 0.82 | -0.0701 | 0.928 | 0.672 | 0.438 | -0.929 (inactive) | -0.0995 | -2.32 (inactive) | 0.818 (inactive) | 0.0704 (inactive) | -0.461 (inactive) | 0.035 | -0.114 | 0.726 | 0.981 | 1.4
O=C1C2C=CC(C(O)c3ccc(F)cc3)N(n3cnnc3)C2C(=O)N1Cc1ccccc1 (stereo not given) | -0.782 | -0.657 | -0.284 | -0.48 | -0.524 | -0.529 | -1.3 | -0.881 | -0.271 | 1.24 (inactive) | -0.0707 | -3.57 (inactive) | -0.488 (inactive) | -0.527 (inactive) | -0.0197 (inactive) | -0.0183 | 0.0383 | -0.216 | 0.461 | -0.428
